This assay addresses Mast/stem cell growth factor receptor Kit (Homo sapiens) (UniProt P10721). The note with it: at 1 µM.
Chain of Mast/stem cell growth factor receptor Kit (Homo sapiens) (P10721 whole entry): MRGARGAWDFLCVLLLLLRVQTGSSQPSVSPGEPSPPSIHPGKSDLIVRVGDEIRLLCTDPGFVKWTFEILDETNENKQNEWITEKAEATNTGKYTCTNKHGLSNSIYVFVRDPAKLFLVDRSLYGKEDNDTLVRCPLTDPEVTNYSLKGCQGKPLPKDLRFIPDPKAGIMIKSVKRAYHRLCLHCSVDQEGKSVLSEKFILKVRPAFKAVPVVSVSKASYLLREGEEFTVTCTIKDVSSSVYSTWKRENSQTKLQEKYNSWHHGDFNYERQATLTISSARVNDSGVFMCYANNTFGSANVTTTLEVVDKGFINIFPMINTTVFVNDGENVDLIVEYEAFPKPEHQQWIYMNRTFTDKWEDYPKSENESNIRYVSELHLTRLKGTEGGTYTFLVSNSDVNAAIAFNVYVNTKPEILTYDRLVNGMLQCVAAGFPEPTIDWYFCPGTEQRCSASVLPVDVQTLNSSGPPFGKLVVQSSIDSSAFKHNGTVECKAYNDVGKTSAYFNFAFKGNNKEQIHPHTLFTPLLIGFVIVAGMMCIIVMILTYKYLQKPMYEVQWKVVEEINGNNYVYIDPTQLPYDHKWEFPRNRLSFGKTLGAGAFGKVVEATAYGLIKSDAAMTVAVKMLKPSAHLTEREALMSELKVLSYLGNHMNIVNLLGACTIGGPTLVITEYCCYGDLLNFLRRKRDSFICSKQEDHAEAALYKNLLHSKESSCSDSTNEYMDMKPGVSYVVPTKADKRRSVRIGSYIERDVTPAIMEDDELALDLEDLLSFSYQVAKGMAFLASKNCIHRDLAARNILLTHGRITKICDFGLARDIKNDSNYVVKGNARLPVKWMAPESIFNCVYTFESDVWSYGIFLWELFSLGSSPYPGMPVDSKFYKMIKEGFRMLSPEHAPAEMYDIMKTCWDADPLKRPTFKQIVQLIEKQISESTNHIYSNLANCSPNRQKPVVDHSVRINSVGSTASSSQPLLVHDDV
For orientation: inhibition means the drop in the measured response relative to a control, in per cent. Regarding `CCn1cc(-c2ccnc3[nH]ccc23)c(-c2cccc(NC(=O)Nc3ccc(OCc4ccccc4)cc3)c2)n1`, the inhibition is -0.41%.
The figure for `Cc1cccc(Nc2ncc(-c3ccccc3)o2)c1` is 89%.
The figure for `Nc1nc(-c2ccc(F)cc2)c(-c2ccc3ncccc3n2)s1` is 9.66%; for `FC(F)(F)c1cccc(-c2nn3ncccc3c2-c2ccnc(Nc3ccc4c(c3)OCCO4)n2)c1` it is 24.6%.
Take `CNC(=O)c1cncc(/C=C/c2ccccc2Cl)c1`: the inhibition worked out at 10.7%.
As for `O=C(O[C@H]1CN[C@H](C#Cc2cc3ncnc(Nc4ccc(Cc5ccccc5)cc4)c3s2)C1)N1CCOCC1`, the inhibition was 3.44%.
As to `COc1ccc(-c2nn3ncccc3c2-c2ccnc(Nc3ccc4c(c3)OCCO4)n2)cc1`, the inhibition was determined as 85.2%.
For the compound `CCNC(=O)O[C@H]1CN[C@H](C#Cc2cc3ncnc(Nc4ccc(OCc5cccc(F)c5)c(Cl)c4)c3s2)C1`, the inhibition came to 2.58%.
For `COc1ccc(-c2oc3ncnc(N)c3c2-c2ccc(NC(=O)Nc3cc(C(F)(F)F)ccc3F)cc2)cc1` the value was 96%; for `CCn1c(-c2nonc2N)nc2cnc(Oc3cccc(NC(=O)c4ccc(N(C)C)cc4)c3)cc21`, 1.33%.
`CCn1c(-c2nonc2N)nc2c(C#CC(C)(C)O)nc(OC[C@H](N)c3ccccc3)cc21`: the inhibition came out at 1.58%.
For the compound `Fc1ccc(-c2nn3ncccc3c2-c2ccnc(Nc3ccc4c(c3)OCCO4)n2)cc1`, the inhibition was 91.9%.
As to `COc1cccc(-c2c[nH]c3c(N/N=C/c4ccncc4)ncnc23)c1`, the inhibition turned out to be 88%.
For the compound `O=C(Nc1n[nH]c2cc(-c3ccc(F)cc3)ccc12)C1CC1`, the inhibition was 5.1%.
For `Clc1ccc(-c2nn3ncccc3c2-c2ccnc(Nc3ccccc3)n2)cc1` the value was 66.9%.

The values above are taken from ChEMBL document CHEMBL1961873, “Compounds: GSK PKIS; Assays: Nanosyn kinase panel” (2012).
